Compound activity deposited in PubChem BioAssay by several laboratories.
An excerpt weighted towards active compounds, which were near 4.2% of everything screened.
PfHsp90 set2: growth inhibition of PfHsp90-expressing yeast, primary screen, antimalarial PfHsp90 inhibitor project, S. cerevisiae, BacTiter-Glo luminescence, single point, set 2; BacTiter-Glo ATP, 48 h; yeast lacking PDR1 and PDR3 efflux regulators; inhibition, % at 9.4 µM; 0.32% of 310,000 active; AID 504621, 2011;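 active = every replicate shows inhibition above about 80%, whatever the replicate mean, limit read from the data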;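 also: 0% = DMSO neutral controls and 100% = 20 µM radicicol positive controls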
tim23-1 inh: growth inhibitors of tim23-1 mutant yeast, primary screen, luminescence, uHTS; inhibition, % at 20 µM; S. cerevisiae tim23-1 growth, BacTiter-Glo luminescence, 24 h; AID 463212, 2010; 1.3% of 330,000 active;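 active = growth inhibition of the mutant yeast at or above 50%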;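 also: temperature-sensitive mutant grown at 25 °C; plate controls were DMSO-treated mutant yeast for no effect and medium wells lacking yeast for full effect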
TIM10 inh: growth inhibitors of isogenic TIM10 control yeast, primary screen, counter-screen for tim10-1 yeast inhibitor project, luminescence, uHTS; S. cerevisiae TIM10 strain growth, BacTiter-Glo luminescence, 24 h; inhibition, % at 10 µM; 1.4% of 330,000 active; AID 463195, 2010;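 active = inhibition of 40% or more at the single tested concentration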;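 also: wild-type TIM10 isogenic control strain grown at permissive 25 °C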
NALP3 yeast inh: NALP3 inflammasome inhibitors in reconstituted yeast, primary screen, luminescence, uHTS | Yeast reconstituted NLRP3/ASC/caspase-1, beta-gal luminescence, 24 h | inhibition, % at 10 µM | 0.39% of 330,000 active | AID 2825, 2010;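 active = inhibition of 50% or more; inactive = inhibition below 50%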;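 also: plate controls were induced DMSO wells for no effect and uninduced yeast grown without galactose for full effect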
tim10-1 inh: growth inhibitors of tim10-1 mutant yeast, primary screen, luminescence, uHTS; S. cerevisiae tim10-1 ts strain growth, BacTiter-Glo, 24 h; inhibition, % at 20 µM; 2.2% of 330,000 active; AID 463190, 2010;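 active = inhibition of at least 40%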;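 also: mutant grown at 25 °C; 0% = DMSO wells with yeast and 100% = wells holding no yeast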
NALP1 yeast inh: NALP1 inflammasome inhibitors in reconstituted yeast, colorimetric, S. cerevisiae, triplicate retest; S. cerevisiae NALP1/ASC/caspase-1 growth, X-gal OD620, 72 h; inhibition, % at 10 µM; 0.61% of 280,000 active; in the data active = inhibition mostly above about 24%, no sharp cut-off; inactive = mostly below about 32%
NALP3 confirm: NALP3 inhibitors retested in yeast, confirmation, luminescence, single concentration; yeast expressing human NALP3; inhibition, % at 10 µM; shares compounds with NALP3 yeast inh; AID 435006, 2010; 81% of 1,300 active; in the data active = inhibition above about 48%
Casp1-ASC yeast: CASP1-PYCARD signaling inhibition in yeast, confirmatory test, counterassay for NLRP3 inhibitor program, one-dose; yeast expressing Caspase-1-ASC, luminescence counter screen; AID 488784, 2010; 66% of 1,000 active; inhibition, % at 10 µM; shares compounds with NALP3 yeast inh
NALP3 retest: NALP3 inhibitors in yeast, repeat test, confirmation, luminescence, single concentration, retest; 53% of 1,000 active; yeast expressing human NALP3, luminescence read-out; shares compounds with NALP3 yeast inh; inhibition, % at 10 µM; AID 488794, 2010
tim10-1 conf: growth inhibitors of tim10-1 mutant yeast, confirmation, single concentration, luminescence, S. cerevisiae; shares compounds with tim10-1 inh; 56% of 7,400 active; inhibition, % at 20 µM; S. cerevisiae tim10-1 ts strain growth, BacTiter-Glo, 24 h;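 active = inhibition of yeast growth at or above a set limit in either of two repeat tests at 20 µM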;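 also: tim10-1 mutant grown at permissive 25 °C to find synthetic lethal compounds; 0% = DMSO yeast wells and 100% = medium wells without yeast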
tim10 confirm: growth inhibitors of wild-type TIM10 yeast, confirmation, counter-screen for tim10-1 synthetic lethality project, single concentration, luminescence, S. cerevisiae | shares compounds with TIM10 inh | S. cerevisiae tim10 strain growth, BacTiter-Glo luminescence, 24 h | inhibition, % at 10 µM | 63% of 4,600 active | AID 463215, 2010;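 active = inhibition of yeast growth at or above a set limit in either of two replicates at 10 µM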;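 also: this counterscreen used the strain with wild-type TIM10; 0% = yeast with DMSO and 100% = medium wells lacking yeast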
tim23-1 confirm: tim23-1 mutant yeast growth inhibitors, confirmation, luminescence, single concentration; shares compounds with tim23-1 inh; S. cerevisiae tim23-1 growth, BacTiter-Glo luminescence, 24 h; inhibition, % at 20 µM; 83% of 4,400 active;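 active = inhibition above about 39% in either of two replicate wells at 20 µM, limit read from the data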;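 also: temperature-sensitive tim23-1 mutant grown at 25 °C; 0% = DMSO wells with yeast and 100% = medium wells without yeast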
Numbers without * were called inactive; . = no result shown. Rule as the data show it, unless noted: active = inhibition above about 50%; inactive = the rest.

SMILES	PfHsp90 set2	tim23-1 inh	TIM10 inh	NALP3 yeast inh	tim10-1 inh	NALP1 yeast inh	NALP3 confirm	tim10-1 conf	tim10 confirm	tim23-1 confirm	others
CN(C)c1ccc(-[n+]2c(-c3ccccc3)cc(-c3ccccc3)cc2-c2ccccc2)cc1	-35	38	34	13	52*	10	.	37*	.	.
Fc1ccc(C(OCCN2CCCC2)c2ccc(F)cc2)cc1	16	6	-6	12	5	21	.	.	.	.
CCC1C2Cc3ccc(O)cc3C1(CC)CCN2C (stereo not drawn)	-3	.	.	.	.	.	.	.	.	.
O=C(c1ccc2c(c1)N(Cc1ccc(F)cc1)CCS2)N1CCC2(CC1)OCCO2	12	32	-3	9	40*	13	.	10	.	.
CC(C)(O)[C@H]1O[C@H]2CC[C@@]3(C)[C@@](O)(CC[C@H]4Cc5c([nH]c6ccccc56)[C@@]43C)C2=CC1=O	.	45	30	10	47*	-6	.	41*	.	.
CC(C)(C)c1cc(C=C(C#N)C#N)cc(C(C)(C)C)c1O	-2	62*	70*	76*	78*	.	91*	82*	83*	72*	Casp1-ASC yeast=98*;NALP3 retest=96*
COc1ccc(N2C(=O)CC(N3CC=C(c4ccccc4)CC3)C2=O)cc1 (stereo not drawn)	28	28	27	11	43*	29	.	22	.	.
C[C@H]1C[C@@H](C)C(=O)[C@@H]([C@H](O)CC2CC(=O)NC(=O)C2)C1	106*	77*	72*	98*	58*	100*	99*	23	63*	-10	Casp1-ASC yeast=100*;NALP3 retest=99*
Cc1cc(C=C2C(=O)N(C)C(=S)N(C)C2=O)c(C)n1C1CCCC1	-26	41	21	22	47*	6	.	20	.	.
CCN(CC)c1ccc(CNCCc2ccc(F)cc2)cc1	17	-15	1	35	-18	22	.	.	.	.
O=C(Nc1nccs1)c1c(O)c2c(n(Cc3ccco3)c1=O)CCCC2	-16	37	15	17	12	14	.	.	.	.
CN[C@H]1C[C@H]2O[C@@](C)([C@H]1OC)n1c3ccccc3c3c4c(c5c6ccccc6n2c5c31)C(=O)NC4	.	64*	74*	97*	58*	92*	99*	44*	67*	70*
CN(C)c1ccc(C=C(C#N)C#N)cc1	2	20	12	31	32	21	.	.	.	.
Cc1c2ccncc2c(C)c2c1[nH]c1ccccc12	-5	56*	57*	82*	63*	95*	93*	31	70*	62*	Casp1-ASC yeast=72*;NALP3 retest=40
